Data as given in PubChem BioAssay (NCATS).
Inconclusive results are not listed. Unmarked numbers belong to inactive results. Calls of active or inactive are those of the source. Calls follow the shape of the dose curve; as a rule, active = well fitted inhibition curve with a large enough effect; inconclusive = small, poorly fitted or top-dose-only effect; inactive = flat fitted curve, though single readings scatter.

Test system: CRL-7250
Assay: Cytotoxic Profiling of Annotated Libraries Using Quantitative High-Throughput Screening (AID 1296008); also: nearly all actives have a fitted effect of over 60% in size
Conditions: Five cell lines viability, CellTiter-Glo ATP luminescence, 48-72 h; max response: hits give low values
Procedure, shortened: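 Compounds were pin-transferred onto cells and incubated 48 or 72 hr at 37 degree Celsius, 95% humidity. CellTiter-Glo was added, plates sat 10 min at room temperature, then ATP-coupled luminescence was imaged as the viability read-out.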
% is scaled to controls: 0 for no effect and ±100 for the full control effect; potency is read from the fitted curve at half-maximal effect.

| Compound | Potency | max response [%] | outcome |
| --- | --- | --- | --- |
| COc1ccc(N(C)c2nc(C)nc3ccccc23)cc1 | 0.0103 µM (active) |  |  |
| COc1ccc(C2COc3cc(O)ccc3C2)c(O)c1 (stereo not drawn) |  | -2.17 |  |
| C/C=C/C1=CC2=C(CO1)C(=O)C(C)(O)C(OC(=O)c1c(C)cc(OC)cc1O)C2 (stereo not drawn) |  | -7.89 |  |
| Cc1onc(C(=O)N2CCN(C(c3ccc(Cl)cc3)c3ccc(Cl)cc3)CC2)c1[N+](=O)[O-] | 0.58 µM (active) |  |  |
| OC/C=C/C=C/[C@H]1Cc2cc(O)cc(O)c2O1 |  |  | inactive |
| OC/C=C/c1ccc(O[C@@H]2O[C@H](CO)[C@@H](O)[C@H](O)[C@H]2O)cc1 |  | -14.7 |  |
| C=C1C[C@]23C[C@H]1CC[C@H]2[C@]1(C)CCC[C@@](C)(C(=O)O)[C@H]1[C@@H]3C(=O)O |  |  | inactive |
| CC(C)N(CCCCOCC(=O)NS(C)(=O)=O)c1cnc(-c2ccccc2)c(-c2ccccc2)n1 |  | -11.5 |  |
| C1CCC[C@H]2CCCN3CC[C@@H](CCCCCC[C@@H]4CCCN5CC[C@@H](CC1)O[C@@H]45)O[C@@H]23 |  | 0.135 |  |
| C=C(C(=O)O)C1CCC2(C)CCC(O)C(=C)C2C1 (stereo not drawn) |  | -9.49 |  |
| C=C1C(=O)O[C@@H]2/C=C(\C)C(=O)/C=C/[C@](C)(O)C[C@@H](OC(=O)C(C)C)[C@@H]12 | 4.04 µM (active) |  |  |
| CC(=O)c1c(O)cc(O[C@@H]2O[C@H](CO)[C@@H](O)[C@H](O)[C@H]2O)cc1O |  | -2.16 |  |
| Cc1ccc(S(=O)(=O)Cc2nc(-c3ccc(C(=O)NCc4cccnc4)cc3)oc2C)cc1 | 0.0651 µM (active) |  |  |
